Source: PubChem (several laboratories)
Rows were chosen to be rich in hits. Some 1.3% of all compounds tested hit in one or more screens of this group.
PTPN22 inh 2: inhibitors of human LYP (PTPN22) phosphatase; actives 0.21% (n = 96,000); recombinant LYP catalytic domain, DiFMUP fluorescence; AID 640; Q9Y2R2; inhibition, % at 2 µM;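 active = inhibition at 2 µM at or above a set limit, the screen mean plus 3 SD, cut at about 24% in these data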;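 also: 0% = DMSO with enzyme and 100% = enzyme fully blocked by orthovanadate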
PTPN22 act: increases human PTPN22 phosphatase activity. Q9Y2R2. recombinant LYP, DiFMUP fluorescence; 0 = plate median, 100 = signal doubled. activation, % at 2 µM. actives 0.11% (n = 96,000). AID 697;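 active = activation at 2 µM above a set limit, the mean plus 5 SD, cut at about 37% in these data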
S1P2 ag: S1P2 (human) receptor agonism | S1P2-expressing cell line, agonist reporter read-out | actives 0.46% (n = 97,000) | activation, % at 4.5 µM | O95136; in the data active = activation above about 16%;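 also: 0% = vehicle low control and 100% = maximal reference agonist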
Target sequence (O95136 whole entry, looked up): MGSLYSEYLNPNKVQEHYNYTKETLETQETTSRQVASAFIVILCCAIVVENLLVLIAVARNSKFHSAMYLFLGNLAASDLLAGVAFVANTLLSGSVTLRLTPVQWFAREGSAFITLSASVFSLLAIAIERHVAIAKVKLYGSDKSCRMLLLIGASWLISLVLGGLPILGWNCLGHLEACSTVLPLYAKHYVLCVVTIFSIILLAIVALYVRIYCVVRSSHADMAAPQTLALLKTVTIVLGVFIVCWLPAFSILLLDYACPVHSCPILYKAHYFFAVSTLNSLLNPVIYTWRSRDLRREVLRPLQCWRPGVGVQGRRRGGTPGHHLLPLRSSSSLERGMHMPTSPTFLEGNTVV
S1P2 blocker: antagonists of human S1P2 receptor; actives 0.21% (n = 97,000); cell-based S1P2 antagonist assay, inhibition at 5 uM; inhibition, % at 5 µM; in the data active = inhibition above about 45%;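 also: CRE beta-lactamase reporter cells expressing human S1P2 stimulated with S1P; 0% = agonist at EC80 alone and 100% = agonist plus reference antagonist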
GALR2 ag: activates the human galanin receptor 2. activation, % (test concentration not listed). O43603. actives 0.48% (n = 140,000). GALR2-expressing cells, agonist activation read-out. AID 803; in the data active = activation above about 5%, passing the limit was not always enough;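 also: 0% = vehicle buffer wells and 100% = reference agonist at full effect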
GALR2 blocker: antagonists of human galanin receptor 2 (GALR2). inhibition, % at 4 µM. GALR2-expressing cells, antagonist mode. actives 0.39% (n = 140,000). AID 828;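 also: cells stimulated with galanin 1-16 at roughly its EC80; 0% = agonist challenge control and 100% = basal control without agonist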
GALR2 blk conf: GALR2 (human) antagonism confirmed | shares compounds with GALR2 blocker | GALR2-expressing cells, antagonist mode, inhibition | inhibition, % at 4 µM | actives 60% (n = 480) | AID 866;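 also: cells stimulated with galanin at about its EC80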
BLA inhib ctr: inhibits beta-lactamase reporter in GALR2 antagonist counterscreen; shares compounds with GALR2 blocker; CHO NFAT-BLA reporter, beta-lactamase FRET, thapsigargin-stimulated; inhibition, % at 4.2 µM; actives 36% (n = 480);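 active = inhibition above the mean inhibition across tested compounds plus 3 SD, cut at about 27% in these data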;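 also: 0% = 500 nM thapsigargin stimulated wells and 100% = unstimulated BSA only wells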
* marks the source's active call; other numbers are inactive results; · = not tested or not shown. Rule as the data show it, unless noted: active = inhibition above about 27%; inactive = the rest.

SMILES	PTPN22 inh 2	PTPN22 act	S1P2 ag	S1P2 blocker	GALR2 ag	GALR2 blocker	GALR2 blk conf	BLA inhib ctr
Cn1c(-c2c(N)n(-c3ccccc3)c3nc4ccccc4nc23)nc2ccccc21	·	·	·	·	0.3	33.1*	34.5*	47.3*
CCOC(=O)C1=C(Cc2ccc(OC)cc2)C(=O)c2ccccc2C1=O	3.8	-3.0	-14.2	33.5	-3.0	32.0*	20.4	16.7
CCCCCCCCCCn1c2c(c(=N)c3c1CCC3)CCC2	5.0	-8.2	-4.9	86.9*	-4.3	35.9*	30.3*	56.6*
O=S(Cc1cc(Oc2ccccc2)nc(-c2ccccc2)n1)c1ccccc1 (stereo not given)	-5.3	7.9	-2.3	9.4	-2.5	-0.9	·	·
CCOC(=O)Nc1ccc2c(c1)N(C(=O)CCN1CCN3CCCC3C1)c1ccccc1CC2 (stereo not given)	-12.6	11.0	-3.9	2.1	-1.4	21.1	·	·
COc1ccc(N=Cc2c(O)[nH]c3ccccc23)cc1	-4.3	4.2	-6.6	-2.8	-2.1	10.1	·	·
Cc1c(C(=O)Nc2ccccc2)csc1-c1ccccc1	·	·	·	·	0.4	-9.1	·	·
COC(=O)c1ccc(COC(=O)c2[nH]c(C)c(C(C)=O)c2C)o1	-10.6	11.2	-1.8	28.6	-0.3	27.4*	29.9*	2.1
O=C(N/N=C/c1cc2c3c(c1O)CCCN3CCC2)c1ccccc1O	·	·	·	·	-1.5	32.3*	35.3*	24.5
CC1(C)CC(=O)C2=C(C1)N(c1cccc(O)c1)C1=C(C2)C(=O)CC(C)(C)C1	-2.2	0.2	-0.1	26.3	1.8	43.0*	25.1	25.2
FC(F)(F)c1cc(-c2ccc(Cl)cc2)nc2ncnn12	17.0	-16.2	-1.8	13.8	-0.5	-10.0	·	·
N#C/C(=C\c1ccc(Sc2ccc(Cl)cc2)o1)c1nc2ccccc2[nH]1	·	·	·	·	0.1	31.9*	34.7*	28.8*
COc1cc(C(=O)O/N=C2\C=CC(=O)C(C)=C2)cc(OC)c1OC	8.1	-8.4	-7.2	28.9	-2.9	77.2*	33.1*	43.8*
CCOc1cnn(-c2cc(Oc3ccc(C)cc3)ncn2)c(=O)c1Cl	-0.7	0.7	-5.6	0.8	-1.3	27.5*	3.2	9.7
Cc1ccc(NC2=Nc3ccccc3N3C2=Nc2c(c(C)nn2-c2ccccc2)C3c2ccc(O)c(O)c2)cc1 (stereo not given)	13.3	-10.7	-8.7	76.6*	3.8	57.5*	51.1*	69.0*
CC(CCc1ccccc1)NC(=O)c1nnc(Cc2ccc(Cl)cc2)o1 (stereo not given)	-6.2	6.2	-3.9	14.1	-2.1	8.8	·	·
CCOC(=O)C1C(=O)CC(C)(O)C(C(=O)OCC)C1c1ccc(OC)cc1 (stereo not given)	-6.3	3.6	0.2	-21.8	0.6	-14.3	·	·
COc1cccc(NC(=O)C2CCCN2C(=O)Nc2cccc(F)c2)c1 (stereo not given)	10.3	-6.9	-12.8	31.3	-4.0	-5.3	·	·
CCOC(=O)CCc1nc2ccccc2[nH]c1=O	-2.8	2.7	-3.6	-19.4	-2.1	-7.9	·	·
